Measurements: PubChem BioAssay AID1159580 (chemical genetic matrix, 2015)
In all, about 5,500 compounds went through this assay and about 2,000 (36%) were called active. Another 18% or so got no clear call; they are omitted. Cut-off read from the data, not from the text of the source: active = normalized growth mostly below about 0.91 (no sharp cut-off); inconclusive = no clear call, values can overlap the other calls; inactive = mostly above about 0.92. Some of the results follow.

Experiment: chemical genetic growth profiling, strain panel (AID 1159580);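 note: tested at 20 µM; growth read once vehicle control cultures reached saturation at 30 °C; 1 = growth at the plate median or of vehicle wells; lower values mean less growth of the strain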
Conditions: S. cerevisiae deletion strains, growth OD
[1] = locus YAR019C, strain CDC15, stronger effect = lower value
[2] = locus YBL105C, strain PKC1, stronger effect = lower value
[3] = locus YBR135W, strain CKS1, stronger effect = lower value
[4] = locus YBR136W, strain MEC1, stronger effect = lower value
[5] = locus YBR160W, strain CDC28, stronger effect = lower value
[6] = locus YDL017W, strain CDC7, stronger effect = lower value
[7] = locus YDL028C, strain MPS1, stronger effect = lower value
[8] = locus YDL101C, strain DUN1, stronger effect = lower value
[9] = locus YDL108W, strain KIN28, stronger effect = lower value
[10] = locus YDL132W, strain cdc53, stronger effect = lower value
[11] = locus YDL214C, strain PRR2, stronger effect = lower value
[12] = locus YDR052C, strain DBF4, stronger effect = lower value
[13] = locus YDR054C, strain cdc34, stronger effect = lower value
[14] = locus YDR226W, strain ADK1, stronger effect = lower value
[15] = locus YDR477W, strain SNF1, stronger effect = lower value
[16] = locus YER123W, strain YCK3, stronger effect = lower value
[17] = locus YER133W, strain GLC7, stronger effect = lower value
[18] = locus YFL009W, strain cdc4, stronger effect = lower value
[19] = locus YFL029C, strain CAK1, stronger effect = lower value
[20] = locus YFR003C, strain YPI1, stronger effect = lower value
[21] = locus YFR019W, strain FAB1, stronger effect = lower value
[22] = locus YFR028C, strain CDC14, stronger effect = lower value
[23] = locus YGR040W, strain KSS1, stronger effect = lower value
[24] = locus YGR052W, strain FMP48, stronger effect = lower value
[25] = locus YGR092W, strain DBF2, stronger effect = lower value
[26] = locus YHR030C, strain SLT2, stronger effect = lower value
[27] = locus YHR079C, strain IRE1, stronger effect = lower value
[28] = locus YHR082C, strain KSP1, stronger effect = lower value
[29] = locus YHR205W, strain SCH9, stronger effect = lower value
[30] = locus YIL147C, strain SLN1, stronger effect = lower value
[31] = locus YJL095W, strain BCK1, stronger effect = lower value
[32] = locus YJL128C, strain PBS2, stronger effect = lower value
[33] = locus YJL157C, strain FAR1, stronger effect = lower value
[34] = locus YJR016C, strain ILV3, stronger effect = lower value
[35] = locus YJR066W, strain TOR1 (second series), stronger effect = lower value
[36] = locus YJR066W, strain TOR1, stronger effect = lower value
[37] = locus YKL048C, strain ELM1, stronger effect = lower value
[38] = locus YKL067W, strain YNK1, stronger effect = lower value
[39] = locus YKL101W, strain HSL1, stronger effect = lower value
[40] = locus YKL193C, strain SDS22, stronger effect = lower value
[41] = locus YKL203C, strain TOR2, stronger effect = lower value
[42] = locus YLR113W, strain HOG1, stronger effect = lower value
[43] = locus YLR133W, strain CKI1, stronger effect = lower value
[44] = locus YLR403W, strain SFP1, stronger effect = lower value
[45] = locus YML070W, strain DAK1, stronger effect = lower value
[46] = locus YMR001C, strain CDC5, stronger effect = lower value
[47] = locus YMR205C, strain PFK2 (second series), stronger effect = lower value
[48] = locus YMR277W, strain FCP1, stronger effect = lower value
[49] = locus YNL006W, strain LST8, stronger effect = lower value
[50] = locus YNL020C, strain ARK1, stronger effect = lower value
[51] = locus YNL161W, strain CBK1, stronger effect = lower value
[52] = locus YNL183C, strain NPR1, stronger effect = lower value
[53] = locus YNL207W, strain RIO2, stronger effect = lower value
[54] = locus YNL222W, strain SSU72, stronger effect = lower value
[55] = locus YNL307C, strain MCK1 (second series), stronger effect = lower value
[56] = locus YOL078W, strain AVO1, stronger effect = lower value
[57] = locus YOL136C, strain PFK27, stronger effect = lower value
[58] = locus YOR061W, strain CKA2, stronger effect = lower value
[59] = locus YOR119C, strain RIO1, stronger effect = lower value
[60] = locus YOR231W, strain MKK1, stronger effect = lower value
[61] = locus YOR329C, strain SCD5, stronger effect = lower value
[62] = locus YPL031C, strain PHO85, stronger effect = lower value
[63] = locus YPL153C, strain RAD53, stronger effect = lower value
[64] = locus YPL204W, strain HRR25, stronger effect = lower value
[65] = locus YPL209C, strain IPL1, stronger effect = lower value
[66] = locus YPL256C, strain CLN2, stronger effect = lower value
[67] = locus YPR025C, strain CCL1, stronger effect = lower value
[68] = locus YPR106W, strain ISR1, stronger effect = lower value
[69] = locus YPR111W, strain DBF20, stronger effect = lower value
[70] = strain NNK1, stronger effect = lower value
[71] = strain TSCII, stronger effect = lower value

Measured: normalized growth

Nc1ccc(N2CCN(c3ccc(C(F)(F)F)cn3)CC2)nc1
inactive: [1] 0.974 | [2] 0.984 | [3] 0.969 | [4] 0.983 | [5] 0.964 | [6] 0.98 | [7] 0.949 | [8] 0.987 | [9] 0.966 | [10] 0.992 | [11] 0.927 | [12] 0.988 | [13] 0.994 | [14] 0.975 | [15] 0.862 | [16] 0.879 | [17] 0.916 | [18] 0.968 | [19] 0.971 | [20] 0.981 | [21] 0.862 | [22] 0.982 | [23] 0.865 | [24] 0.968 | [25] 0.722 | [27] 0.948 | [28] 0.966 | [29] 0.986 | [30] 0.973 | [31] 0.809 | [32] 1.02 | [33] 0.921 | [34] 0.976 | [35] 0.775 | [36] 0.879 | [37] 1.03 | [38] 0.91 | [39] 0.98 | [40] 0.983 | [41] 0.976 | [42] 0.991 | [43] 0.96 | [44] 0.9 | [45] 0.917 | [46] 0.977 | [47] 0.952 | [48] 0.952 | [49] 0.967 | [50] 0.95 | [51] 0.991 | [52] 1.01 | [53] 0.959 | [54] 0.956 | [55] 0.916 | [56] 0.982 | [57] 0.928 | [58] 0.943 | [59] 0.923 | [60] 0.904 | [61] 0.986 | [62] 0.876 | [63] 0.835 | [64] 0.828 | [65] 0.991 | [66] 0.983 | [67] 0.981 | [68] 1.01 | [69] 1.02 | [70] 0.984 | [71] 0.97
active: [26] 0.724

Cc1oc(-c2ccc(Cl)cc2)cc1C(=O)N1CCN(c2ccc(C(F)(F)F)cn2)CC1
inactive: [1] 0.977 | [2] 0.972 | [3] 0.97 | [4] 0.963 | [5] 0.969 | [6] 0.978 | [7] 0.974 | [8] 0.983 | [9] 0.974 | [10] 0.982 | [11] 0.908 | [12] 0.982 | [13] 0.969 | [14] 0.972 | [15] 0.925 | [16] 0.926 | [17] 0.938 | [18] 0.967 | [19] 0.986 | [20] 0.974 | [21] 0.992 | [22] 0.976 | [23] 0.929 | [24] 0.959 | [25] 0.874 | [27] 0.964 | [28] 0.966 | [29] 0.883 | [30] 0.979 | [31] 0.905 | [32] 0.918 | [33] 0.944 | [34] 0.979 | [35] 0.975 | [36] 0.9 | [37] 0.976 | [38] 0.907 | [39] 0.94 | [40] 0.97 | [41] 1 | [42] 0.893 | [43] 0.929 | [44] 0.94 | [45] 0.951 | [46] 0.989 | [47] 0.937 | [48] 0.975 | [49] 0.981 | [50] 0.933 | [51] 0.975 | [52] 0.95 | [53] 0.973 | [54] 0.981 | [55] 0.944 | [56] 0.981 | [57] 0.961 | [58] 0.873 | [59] 0.929 | [60] 0.96 | [61] 0.982 | [62] 0.936 | [63] 0.948 | [64] 0.936 | [65] 0.983 | [66] 0.909 | [67] 0.975 | [68] 0.972 | [69] 0.955 | [70] 0.97 | [71] 0.98
active: [26] 0.682
